SMILES strings stand for the structures. The source made the active and inactive calls.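 How the source made its calls: active means compounds whose fitted half-maximal concentration for lowering the signal is under 100 µM; inactive means the rest.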

The nature of the assay: fluorescence change in empty-vector K562 cells, dose response, counter-screen for ABCB6 inhibitor project, cell-based, flow cytometry, cherry pick set 1 (AID 623957). The following applies: K562 vector-only cells, 1 h; series mostly up to 100 µM. (The purpose of a counterscreen is to sort out artefacts and off-target activity.)
Consider `Cc1cccc(CS(=O)(=O)c2ncc(Cl)c(C(=O)Nc3c(C)cccc3C)n2)c1`, for which the result was inactive.

Take `CCCNC(=O)CCc1nnc2ccc(N3CCC(C)CC3)nn12`: the outcome was inactive.

Consider `CC(C)CCNC(=O)CCc1nnc2ccc(N3CCC(C)CC3)nn12`, for which the outcome was inactive.

On to `CCN1CCN(C(=O)CCc2nnc3ccc(N4CCC5(CC4)OCCO5)nn23)CC1`, for which the outcome was inactive.

Regarding `CCOC(=O)C(C)NC(=O)CCc1nnc2ccc(N3CCCCC3)nn12` (stereo unspecified), the call was inactive.

Regarding `O=C(CN1CCCCC1)Nc1cccc(Br)c1`, the result was inactive.

As for `CCOC(=O)C1CCN(C(=O)CCc2nnc3ccc(N4CCN(C)CC4)nn23)CC1`, the call was inactive.

Take `Cc1cccc(NC(=O)c2nc(S(=O)(=O)Cc3ccccc3)ncc2Cl)c1`: the call was inactive.

On to `CC1CC(C)CN(C(=O)CCc2nnc3ccc(N4CCCCC4)nn23)C1` (stereo unspecified), for which the call was inactive.

Turning to `COCCNC(=O)CCc1nnc2ccc(N3CCC(C)CC3)nn12`, the compound was classed as inactive.

Take `CCOC(=O)C(C)NC(=O)CCc1nnc2ccc(N3CCC(C)CC3)nn12` (stereo unspecified): the compound was called inactive.

As to `CCc1ccc(CNC(=O)C2Cc3cc(S(=O)(=O)N4CCCC4)ccc3N2C(C)=O)cc1` (stereo unspecified), the call was inactive.

With `O=C(Nc1ccc(F)cc1)c1nc(S(=O)(=O)Cc2ccccc2)ncc1Cl`, the result was inactive.

Regarding `COC(=O)C(NC(=O)CCc1nnc2ccc(N3CCCCC3)nn12)C(C)C` (stereo unspecified), the outcome was inactive.

Take `CC1CCN(c2ccc3nnc(CCC(=O)NCCCOC(C)C)n3n2)CC1`: the result was inactive.

`O=C(CCc1nnc2ccc(N3CCC4(CC3)OCCO4)nn12)N1CCCCC1`: the compound was called inactive.

As to `CCOCCCNC(=O)CCc1nnc2ccc(N3CCCCC3)nn12`, the outcome was inactive.

`COC(=O)c1ccc(NC(=O)c2nc(S(=O)(=O)Cc3cccc(C)c3)ncc2Cl)cc1`: the compound was called inactive.

Turning to `CC1CCN(C(=O)CCc2nnc3ccc(N4CCC5(CC4)OCCO5)nn23)CC1`, the compound was called inactive.

For the compound `COCCCNC(=O)CCc1nnc2ccc(N3CCC(C)CC3)nn12`, the compound was classed as inactive.

As to `CCOC(=O)CNC(=O)CCc1nnc2ccc(N3CCC(C)CC3)nn12`, the compound was classed as inactive.

For `CN1CCN(C(=O)CCc2nnc3ccc(N4CCC5(CC4)OCCO5)nn23)CC1`, the outcome was inactive.

Consider `CCC(C)NC(=O)CCc1nnc2ccc(N3CCC(C)CC3)nn12` (stereo unspecified), for which the compound was classed as inactive.

Consider `CC1CCN(c2ccc3nnc(CCC(=O)N4CCCCC4)n3n2)CC1`, for which the outcome was inactive.

For `CC1CCN(c2ccc3nnc(CCC(=O)NC(C)C)n3n2)CC1`, the result was inactive.

Take `CCN(CC)CCNC(=O)CCc1nnc2ccc(N3CCC(C)CC3)nn12`: the call was inactive.

Turning to `Cc1cccc(CS(=O)(=O)c2ncc(Cl)c(C(=O)Nc3ccc(F)cc3)n2)c1`, the compound was called inactive.

As for `COC(=O)C(NC(=O)CCc1nnc2ccc(N3CCC(C)CC3)nn12)C(C)C` (stereo unspecified), the result was inactive.

As for `Cc1ccc(NC(=O)c2nc(S(=O)(=O)Cc3ccccc3)ncc2Cl)cc1`, the compound was classed as inactive.

Take `CCN(CC)S(=O)(=O)c1cccc(-n2c(O)c(C=Nc3ccccc3C(=O)O)c3ccccc3c2=O)c1`: the call was inactive.

`CCOC(=O)N1CCN(CC(=O)Nc2ccc(C)cc2)CC1`: the compound was called inactive.

The values are drawn from PubChem BioAssay AID623957 (NMMLSC, 2012).
